# SW480 rereplic: inducers of DNA re-replication in SW480 colon cancer cells; SW480 DNA re-replication, Hoechst DNA content imaging, 48 h; Potency, µM (titrated, usually from 46.1 µM), for inactives: top-dose re-replication activation, most hits filed as activators; 340,000 tested, 1.8% active; AID 624297; also: % of control where 0% means no effect; nearly all actives have a fitted effect of over 55% in size
#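 Cells (250 per well) received 23 nL compound or DMSO by pin tool and were kept 48 hr at 37 C, 5% CO2. Nuclei were then stained with Hoechst for 40 min and scanned for DNA content.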
# RORgamma inh: inhibitors of mouse ROR gamma transcriptional activity. 310,000 tested, 5.4% active. Potency, µM (doses to about 53.6 µM), for the others: top-dose activity change, negative = inhibition, actives largely listed as inhibitors. Drosophila S2 Gal4-RORgamma UAS-luciferase reporter, 20 h. P51450. AID 2551; also: % is scaled to controls: 0 for no effect and ±100 for the full control effect; nearly all actives have a fitted effect of over 60% in size
# Target sequence (P51450 whole entry, looked up, the tested form may be a part): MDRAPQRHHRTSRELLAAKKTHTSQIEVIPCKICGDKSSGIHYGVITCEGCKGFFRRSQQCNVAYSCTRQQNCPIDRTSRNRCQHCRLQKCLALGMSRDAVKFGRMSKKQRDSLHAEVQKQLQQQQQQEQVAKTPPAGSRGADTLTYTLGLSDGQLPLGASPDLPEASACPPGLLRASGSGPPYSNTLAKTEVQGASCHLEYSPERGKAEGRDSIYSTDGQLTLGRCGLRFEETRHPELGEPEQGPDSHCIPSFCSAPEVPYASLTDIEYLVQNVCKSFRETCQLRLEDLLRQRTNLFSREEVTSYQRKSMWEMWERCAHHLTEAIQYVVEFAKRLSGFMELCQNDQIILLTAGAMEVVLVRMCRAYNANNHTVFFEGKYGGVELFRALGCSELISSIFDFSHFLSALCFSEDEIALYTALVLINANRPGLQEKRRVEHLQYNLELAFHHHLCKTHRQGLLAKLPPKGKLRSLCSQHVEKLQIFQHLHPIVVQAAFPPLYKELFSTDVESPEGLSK
#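 Schneider cells (Drosophila), stable Gal4 DBD–ROR gamma + UAS-luc; 1 hr cmpd preincubation; Cu2+ induction 700 uM final; 20 hr ambient; luminescence.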
# Gal4-VP16 FLuc: counter-screen for ROR gamma inhibitors: Gal4-VP16 reporter. Drosophila S2 Gal4-VP16 UAS-luciferase, luminescence, 20 h. Potency, µM (series often up to 53.6 µM), for inactives: at the highest dose activity, negative = inhibition, actives largely listed as inhibitors. 310,000 tested, 3.5% active. AID 2546;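 also: Gal4-VP16 expression switched on by copper sulfate through the metallothionein promoter; % is scaled to controls: 0 for no effect and ±100 for the full control effect; nearly all actives have a fitted effect of over 50% in size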
# KB-V1 MDR tox: kills drug-selected multidrug resistant KB-V1 cells | 400,000 tested, 3.4% active | Potency, µM (doses to about 46.1 µM), hits mostly cytotoxic | KB-V1 MDR cells viability, CellTiter-Glo, 72 h; also: % is scaled to controls: 0 for no effect and ±100 for the full control effect; nearly all actives have a fitted effect of over 60% in size
#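 Readout: CellTiter-Glo luminescence, 10 min after addition. Cells: KB-V1 MDR subline, 72 h at 37 degrees C with compound. Analysis: corrected, normalized data fitted to concentration-effect curves.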
# KB-3-1 tox: kills parental KB-3-1 adenocarcinoma cells. KB-3-1 viability, CellTiter-Glo ATP luminescence, 72 h. Potency, µM (highest dose often 46.1 µM), most hits filed as cytotoxic. 400,000 tested, 1.4% active; also: % is scaled to controls: 0 for no effect and ±100 for the full control effect; nearly all actives have a fitted effect of over 60% in size
#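 KB-3-1 cells, DMEM (no phenol red) + 10% FBS; compound by pin transfer, 72 h, 37 °C. Readout: CellTiter-Glo luminescence after 10 min. Data normalized, curve-fitted.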
# MCF10A rerep: DNA re-replication induction in MCF 10a cells. MCF 10A DNA re-replication, Hoechst nuclear intensity, 48 h. Potency, µM (top dose mostly 46.1 µM), without a hit: at the highest dose activity, positive = re-replication, usual class: activators. 350,000 tested, 2.9% active; also: % of control where 0% means no effect; nearly all actives have a fitted effect of over 50% in size
# Numbers without * were called inactive; i = inactive; ? = inconclusive; / = no result given; [ ] = dose if it differs, or a comment. A selection: hits, their analogues and other compounds. The true share with any hit is near 10%. Calls follow the shape of the dose curve; as a rule, active = well fitted curve in the direction sought with a large enough effect; inconclusive = small, poorly fitted or top-dose-only effect, or another doubt; inactive = no such curve, though single readings can be large; an effect the other way counts as inactive or inconclusive. Potency is read from the fitted curve at half-maximal effect.
SMILES,SW480 rereplic,RORgamma inh,Gal4-VP16 FLuc,KB-V1 MDR tox,KB-3-1 tox,MCF10A rerep
CC(=O)c1c(C)[nH]c(C(=O)OCC(=O)Nc2cccc(S(=O)(=O)N3CCCC3)c2)c1C,-6%,-24%,?,?,2.3µM*,23%
COC(=O)c1cccc(NC(=O)NC23CC4CC(CC(C4)C2)C3)c1,?,-7%,-3%,i,i,21%
O=C(N/N=C/c1cc(Cl)ccc1O)C(=O)Nc1ccccc1OC(F)(F)C(F)F,?,0.89µM*,2.5µM*,?,?,?
CC12CCC(C(=O)Nc3cccc(Cl)c3)(C(Br)C1=O)C2(C)C (centres undefined),?,3%,3%,15µM*,?,?
C=CCOC(=O)N[C@@H](c1ccccc1)[C@@H](C)[N+](=O)[O-],/,-1%,2%,/,/,/
CN(Cc1cccs1)C(=O)Cn1cnc2cc([N+](=O)[O-])ccc2c1=O,-13%,-9%,-4%,i,i,0.82µM*
N/C(=N\OC(=O)c1ccc(Cl)cc1)c1ccc(Cl)cc1,1%,-32%,5%,i,i,0%
CCOc1ccc(NC(=O)c2cc3ccccc3cc2OC)cc1,?,?,7%,?,?,?
O=C(c1ccc(-c2ccc([N+](=O)[O-])cc2)o1)N1CCCCCCC1,9%,/,/,i,?,12µM*
COC(=O)c1sc(=S)n(-c2ccccc2OC)c1N,-9%,23%,-9%,i,i,0%
CCOc1ccc(N(C)S(=O)(=O)c2ccc3c(c2)C(C)(C)C(=O)N3C)cc1,/,/,/,i,i,/
C[C@H](Cc1ccc(O)c(O)c1)[C@@H](C)Cc1ccc(O)c(O)c1,/,/,/,i,i,/
CCCCOC(=O)n1c(SCC(=O)N(C)C)nc2ccccc21,-3%,16%,1%,16µM*,i,-6%
CCOc1ccc(-c2cc3cc(OC)c(OC)cc3c(C)n2)cc1,2%,-18%,9%,i,i,-14%
Fc1ccc(N2CCN(c3ncnc4[nH]ncc34)CC2)cc1,/,/,/,i,i,/
CCCCn1c(=O)c2oc3ccccc3c2n(Cc2ccc(C)cc2)c1=O,/,/,/,?,i,/
COc1ccc(CCNc2nc3c(c(=O)n(C)c(=O)n3C)n2Cc2ccc(F)cc2)cc1OC,/,/,/,2.1µM*,18µM*,/
CC(NC(c1ccccc1)c1ccccc1)C(=O)N1CCCc2ccccc21 (centres undefined),-2%,31%,1%,13µM*,18µM*,?
Cc1cccc(C(c2sc3nc(-c4ccco4)nn3c2O)N2CCN(c3ccccc3)CC2)c1 (centres undefined),/,/,/,i,i,/
COc1ccc(CN2CCN(Cc3cc(=O)oc4cc(C)ccc34)CC2)c(OC)c1OC,10%,-1%,-8%,i,i,6.5µM*
O=C1/C(=C/c2ccc(N3CCCC3)cc2)NC(=S)N1C1CC1,-3%,7.1µM*,11µM*,i,i,-5%
Cc1ccc(-c2nc3ncccn3c2Nc2ccccc2C)o1,3%,-5%,8%[10 µM],i,i,19%
c1ccc2[nH]c(NC3=NCCC3)nc2c1,-10%[9.22 µM],2.8µM*,11µM*,i,i,-9%
Clc1ccsc1-c1csc(-c2cccnc2)n1,?,26%,?,?,21µM*,26%
O=C(c1sc(N2CCOCC2)nc1-c1ccccc1)N1CCCCC1,2%,-12%,-3%,i,i,-3%
CCCCCCC1CC(CCc2nc(=S)[nH][nH]2)C(=O)O1 (centres undefined),-4%,-44%,-1%,i,i,-2%
CCOC(=O)COc1ccc2ccccc2c1/C=C/[N+](=O)[O-],?,13µM*,6.3µM*,?,18µM*,?
Cc1ccc(NC(=O)c2ccccc2O)cc1,-13%[9.22 µM],?,?,i,i,13%
c1ccc2c(CCNc3ncnc4nc[nH]c34)cccc2c1,15%,?,?,i,18µM*,?
